From PubChem
NPR2 activator – human GC-B receptor activators, primary screen, HEK293 GC-B cells, cGMP TR-FRET, EC30 CNP | 0% at EC30 CNP, 100% saturating CNP | Atrial natriuretic peptide receptor 2 (Homo sapiens), P20594 | activation, % at 10 µM | 370,000 compounds, 0.11% hits | AID 1920062, 2024;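 active means activation at 10 µM reaching about 35% in either raw or pattern-adjusted values, limit read from the data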
Target sequence (P20594 whole entry, looked up): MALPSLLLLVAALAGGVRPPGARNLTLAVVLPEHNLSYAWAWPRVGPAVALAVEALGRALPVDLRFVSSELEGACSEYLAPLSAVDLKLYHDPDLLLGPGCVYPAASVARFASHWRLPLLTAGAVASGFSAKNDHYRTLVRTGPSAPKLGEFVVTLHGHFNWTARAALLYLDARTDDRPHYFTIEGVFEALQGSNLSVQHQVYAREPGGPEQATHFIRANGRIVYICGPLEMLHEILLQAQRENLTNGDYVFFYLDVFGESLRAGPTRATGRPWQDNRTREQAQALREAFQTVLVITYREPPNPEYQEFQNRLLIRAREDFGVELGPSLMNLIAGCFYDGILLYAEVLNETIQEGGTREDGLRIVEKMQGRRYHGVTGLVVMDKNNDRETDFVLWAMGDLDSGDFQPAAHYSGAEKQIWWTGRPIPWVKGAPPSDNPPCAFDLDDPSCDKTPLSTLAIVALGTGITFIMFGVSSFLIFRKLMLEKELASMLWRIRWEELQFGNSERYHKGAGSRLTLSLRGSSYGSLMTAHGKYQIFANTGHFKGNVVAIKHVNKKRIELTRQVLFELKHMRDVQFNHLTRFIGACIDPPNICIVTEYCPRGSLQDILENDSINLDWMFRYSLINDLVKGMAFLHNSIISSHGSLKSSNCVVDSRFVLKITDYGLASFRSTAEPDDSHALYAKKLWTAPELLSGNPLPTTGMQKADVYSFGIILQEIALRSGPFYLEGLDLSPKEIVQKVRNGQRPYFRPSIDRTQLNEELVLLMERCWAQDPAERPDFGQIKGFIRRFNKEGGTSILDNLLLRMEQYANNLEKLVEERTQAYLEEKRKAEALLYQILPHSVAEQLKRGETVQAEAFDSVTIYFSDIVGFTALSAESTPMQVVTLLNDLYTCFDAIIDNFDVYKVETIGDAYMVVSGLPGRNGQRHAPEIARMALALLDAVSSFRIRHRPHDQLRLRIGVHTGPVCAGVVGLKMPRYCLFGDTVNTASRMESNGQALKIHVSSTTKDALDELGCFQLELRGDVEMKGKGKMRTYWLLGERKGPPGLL
A3A deaminase – APOBEC3A ssDNA deaminase inhibitors, primary screen, selectivity assay for APOBEC3G inhibitor project, biochemical, FAM/TAMRA oligo cleavage fluorescence; inhibition, % at 20 µM; 330,000 compounds, 0.41% hits; recombinant A3A, FAM/TAMRA ssDNA deamination fluorescence;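 active means at least 40% inhibition at 20 µM here, with at most 30% in a related deaminase screen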;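 further: plate controls were A3A with DMSO for no effect and wells lacking A3A enzyme for full effect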
FAS TE block – FAS thioesterase domain inhibitors, primary screen, biochemical, fluorescence intensity, uHTS; recombinant FAS-TE, OMFH fluorogenic substrate, fluorescence endpoint; inhibition, % at 15 µM; 360,000 compounds, 0.67% hits; AID 602261, 2012;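 active means compounds whose normalised, plate-corrected inhibition of enzyme fluorescence in the single-dose primary screen is 50% or more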;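 further: 0% = DMSO with enzyme and 100% = substrate without enzyme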
APOBEC3G inh – APOBEC3G DNA deaminase inhibitors, primary screen, biochemical, fluorescence, single-stranded DNA substrate, uHTS | recombinant A3G, ssDNA deamination FAM/TAMRA fluorescence | inhibition, % at 20 µM | 330,000 compounds, 0.28% hits | AID 493012, 2011;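 active means inhibition of at least 40% at 20 µM, with no more than 30% in the related APOBEC3A deaminase screen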;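 further: plate controls were DMSO wells with A3G for no effect and wells lacking A3G enzyme for full effect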
NPR1 activator – GC-A stimulated cGMP production enhancers – HEK293 GC-A cells, cGMP TR-FRET, EC30 ANP, primary screen | Atrial natriuretic peptide receptor 1 (Homo sapiens), P16066 | 0% at EC30 ANP, 100% saturating ANP | activation, % at 10 µM | 370,000 compounds, 0.14% hits; in the data active means activation above about 40%
FAS-TE conf – FAS thioesterase domain inhibitors, confirmation, biochemical, fluorescence intensity, single concentration; shares compounds with FAS TE block; recombinant FAS-TE, OMFH fluorogenic substrate; inhibition, % at 15 µM; 2,300 compounds, 45% hits; AID 624325, 2012;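 active means compounds inhibiting the enzyme by at least 50% at 15 µM in any one of the replicates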;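 further: 0% = enzyme with DMSO only and 100% = wells lacking enzyme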
The depositor's hits bear a star; x = not tested or not shown. This is a sample that favours compounds with a hit; in the whole collection about 1.4% have one here.

SMILES	NPR2 activator	A3A deaminase	FAS TE block	APOBEC3G inh	NPR1 activator	FAS-TE conf
CN(C)c1ccc(C(=O)NC2CCCCN(Cc3cccc(Cl)c3)C2=O)cc1 (stereo not drawn)	8.3	x	x	x	0.5	x
CCc1ccccc1NC(=O)C1CCN(C(=O)c2cccs2)CC1	-5.0	-1.7	-4.3	0.1	-0.6	x
Cc1ccc(Cc2c(-c3ccc(F)cc3)nc3cc(C)ccn23)cc1	28.6	x	16.9	x	21.5	x
CC(Cc1ccccc1)=NNS(=O)(=O)c1ccc([N+](=O)[O-])cc1	4.4	x	59.5*	x	1.5	66.0*
NC(=O)NCCC1=CCCCC1	0.6	0.0	-2.6	-4.6	0.4	x
CC[N+](C)(CC)CCOC(=O)C(O)(c1ccccc1)C1CCCCC1 (stereo not drawn)	-3.5	2.7	-3.1	18.5	3.9	x
COc1ccc(OC)c(-c2nc3cc4ccccc4cc3nc2-c2ccccc2)c1	-4.9	0.6	52.8*	-1.0	-0.6	13.6
CC(C)OC(=O)/C(C#N)=C/c1cn(C)c2ccccc12	0.8	-2.7	52.2*	-3.4	-7.7	49.4*
CCCCCC1CC(CC(=O)Nc2ccc([N+](=O)[O-])cc2)C(=O)O1 (stereo not drawn)	-1.8	0.8	53.6*	-6.0	1.1	57.0*
COc1ccc(C(c2ccc(OC)cc2)N2CCN(C(=O)c3noc(C)c3[N+](=O)[O-])CC2)cc1	-0.1	x	x	x	-3.5	x
O=C(Nc1nc(-c2ccccc2)c(C(=O)c2ccccc2)s1)c1ccc(S(=O)(=O)N2CCCCC2)cc1	2.4	2.2	86.4*	-1.4	-0.2	9.4
O=C(N/N=C/c1cc([N+](=O)[O-])cc([N+](=O)[O-])c1O)C(O)(c1ccccc1)c1ccccc1	7.8	-3.2	51.5*	-5.5	0.6	61.0*
COC(=O)[C@H](C(C)C)N1Cc2nnn(Cc3ccc(C)cc3)c2-c2ccccc2S1(=O)=O	4.4	x	x	x	0.7	x
CCC(C)Nc1nc(Cl)nc(N(C#N)CN2C(=O)c3ccccc3S2(=O)=O)n1 (stereo not drawn)	15.9	-3.0	4.7	-2.4	15.7	x
O=C(NNc1nc(-c2ccccc2)c2cc(Br)ccc2n1)c1ccc(S(=O)(=O)N2CCOCC2)cc1	-10.7	-3.1	80.0*	-2.3	-11.0	19.9
CCOC(=O)C1CCN(C(=O)c2cc3cc4ccc(C)cc4nc3o2)CC1	-1.1	-4.3	55.2*	-4.0	2.8	62.5*
O=C(c1ccc(Cl)c([N+](=O)[O-])c1)N1CCN(S(=O)(=O)c2ccc(Cl)cc2)CC1	-2.5	-3.2	50.7*	-4.8	-7.2	30.5*
Cc1ccc(COC(=O)c2cc([N+](=O)[O-])ccc2N2CCOCC2)cc1	1.9	-3.6	53.9*	-4.3	1.2	52.0*
CCn1c(=O)c(C(=O)CN2CCN(S(=O)(=O)c3ccccc3)CC2)c(N)n(Cc2ccccc2)c1=O	-1.1	8.2	7.6	-10.7	-2.7	x
O=C(N/N=C/c1cc(Cl)cc([N+](=O)[O-])c1O)C1CC1	2.6	8.5	3.6	-1.0	2.0	x
O=C(NNC(=O)c1cccc(S(=O)(=O)N2CCCCC2)c1)c1ccccc1	-0.9	0.6	-4.1	-4.4	1.9	x
C[C@@H](NC(=O)C[C@H]1CC[C@H]2[C@@H](COc3ccc(NC(=O)Nc4ccccc4)cc3C(=O)N2C)O1)c1ccccc1	4.2	x	x	x	4.0	x
N#CN1CCC(NS(=O)(=O)c2cccc(C(F)(F)F)c2)CC1	-6.5	x	x	x	2.9	x
COC(=O)[C@@]1(Cc2ccc(OC)cc2)[C@H]2c3cc(C(=O)N4CCCC4)n(CCc4ccc(OC)c(Br)c4)c3C[C@H]2CN1C(=O)c1ccccc1	3.7	x	73.3*	x	-2.1	14.6
CCOC(=O)CSc1nc2c(sc(=S)n2-c2ccc(CC)cc2)c(=O)[nH]1	1.5	-4.1	9.9	-5.0	-1.5	x
SMILES	NPR2 activator	A3A deaminase	FAS TE block	APOBEC3G inh	NPR1 activator	FAS-TE conf
Cc1ccc(C)c(S(=O)(=O)ON2C(=O)c3ccccc3C2=O)c1	4.5	4.4	82.7*	18.2	16.3	87.7*
COc1ccc(C(CC(=O)Nc2cc([N+](=O)[O-])ccc2OC)c2ccccc2)cc1 (stereo not drawn)	-12.3	-1.9	61.4*	-9.0	-4.2	49.9*
Cc1nc2ccccc2n1-c1ccccc1	-2.2	1.9	-2.2	-0.3	-1.7	x
O=S(=O)(Nc1ccc(-c2csc(-c3ccccc3)n2)cc1)c1ccc(F)cc1	-6.5	-3.9	57.5*	-6.7	-0.7	0.6
Cc1ccc(Cn2cc(CN3[C@H](CC(C)C)COc4cc(Br)ccc4S3(=O)=O)nn2)cc1	-0.2	x	x	x	5.2	x
CCC(/C=C1\Sc2ccc(OC)cc2N1CC)=C\c1sc2ccc(OC)cc2[n+]1CCCS(=O)(=O)[O-]	5.9	2.3	-3.1	-2.5	2.5	x
O=C(CCc1ccccc1)NCCSc1ccccc1	0.6	0.4	0.6	-2.2	-3.8	x
CC(C)c1[nH]nc2c1C(c1ccc3c(c1)OCO3)NC2=O (stereo not drawn)	10.9	x	x	x	9.4	x
CC(C)C(NC(=O)C12CC3CC(CC(C3)C1)C2)C(=O)N/N=C/C1=C(N2CCOCC2)C(=C\c2cccc([N+](=O)[O-])c2)/CC1 (stereo not drawn)	-4.2	-1.2	63.6*	-5.9	0.0	14.1
Cc1cccc(N=C2NC(=O)/C(=C/c3cccn3C)S2)c1C	-2.4	-1.3	2.5	-5.3	3.8	x
C[C@]12C(=O)N(c3ccc(C(F)(F)F)cc3)C(=O)N1[C@@H]1c3ccccc3OC[C@@H]1[C@H]2c1ccccc1	1.3	-1.9	59.7*	-10.0	3.9	25.9
COc1ccc(NC(=O)/C(C#N)=C\c2cc(C)n(-c3ccc4c(c3)OCO4)c2C)cc1	6.9	-0.5	54.2*	-5.1	1.3	-4.7
CNc1nc(N)c([N+](=O)[O-])c(Nc2cccc(Br)c2)n1	-2.1	x	x	x	4.5	x
Cc1ccc([N+](=O)[O-])cc1NC(=S)NCCc1ccccc1	1.2	-2.1	55.5*	-7.7	1.7	71.3*
COc1ccc([N+](=O)[O-])cc1/C=N/NC(=O)/C(=C\c1cccs1)NC(=O)c1ccccc1	x	0.7	79.4*	2.1	x	65.7*
Cc1c(C(=O)Nc2ccc(Cl)cc2)c2ccccn2c1C(=O)c1ccc([N+](=O)[O-])cc1	-5.6	-1.0	71.2*	-2.3	-4.5	13.5
